Source: ChEMBL document CHEMBL4513216, “Probing the Open Global Health Chemical Diversity Library for Multistage-Active Starting Points for Next-Generation Antimalarials” (ACS Infect Dis, 2020)
Screen size: about 69,000 compounds; about 8,600 (12%) showed an effect of 50% or more. Many of the other results were omitted from the sample, so strong results are more common in it than they were.

These compounds were tested on Plasmodium berghei (assay: Screen against P. berghei liver stage (PbLuc), transformed with Luciferase, at 10uM). Details: tested at 10 uM.
Assay type: functional, HepG2

Going from `CC(C)c1nccn1CC(=O)Nc1ccnn1C(C)C(C)C` (centres undefined) to `Cc1nccn1CCC1CCN(c2ncccn2)CC1`, the INHIBITION rises from -5.51% to 48.5%.

Compared with `COC(=O)c1cccc(C(=O)NCc2ccco2)n1`, `CN(C)C(=O)N1C[C@@H](C(=O)NCc2ccco2)C[C@H]2OCC[C@H]21` is lower in INHIBITION: 41.6% for the first, -28% for the second.

First: CC(=O)Nc1ccc(S(=O)(=O)N2CCOC(Cn3ccnc3)C2)cc1 (centres undefined)
Second: CCc1ccc(NC(=O)CCN2CC(n3nc(C)cc3C)C2)cc1
The INHIBITION of the first is lower: -36.4% for the first, 52.6% for the second.

Compared with `Cc1cc(C)n(C2CN(CCC(=O)NC3CCCCC3)C2)n1`, `Cc1cc(C)n(C2CN(CCC(=O)NCCc3ccccc3)C2)n1` is higher in INHIBITION: 25.6% for the first, 36.3% for the second.

First: CS(=O)(=O)N[C@@H]1CN(C(=O)c2cc3ccccc3s2)C[C@H]1O
Second: CSCCc1c(-c2ccccc2)ncn1[C@H]1C[C@@H](C(=O)O)N(C)C1
The INHIBITION of the first is lower: -19.7% for the first, 19.5% for the second.

First: CC(=O)N1CCC(c2cc(C(F)(F)F)nc3nccn23)CC1
Second: CC(=O)N1CCC(c2cc(C(F)(F)F)n3ccnc3n2)CC1
The INHIBITION of the first is higher: 61.9% for the first, -22.6% for the second.

Compared with `FC(F)(F)c1cc(C2CCN(c3cnccn3)CC2)n2ccnc2n1`, `O=C(Cc1ccccc1)N1CCOC(c2nc(-c3ncccn3)no2)C1` (centres undefined) is lower in INHIBITION: -7.98% for the first, -20.2% for the second.

Going from `CN(C)C(=O)CN1CCc2onc(-c3ccccc3F)c2C1` to `CSCC(=O)N(C)Cc1noc(-c2ccccc2)n1`, the INHIBITION rises from -17.8% to 55.9%.

First: Cc1ccc(CN2C[C@@H]3CN(c4ncc(F)cn4)C[C@@H]3C2)cc1
Second: Fc1cnc(N2C[C@H]3CN(Cc4cccc(F)c4)C[C@H]3C2)nc1
The INHIBITION of the first is lower: 46.7% for the first, 60% for the second.

First: Fc1cccc(CN2C[C@@H]3CN(c4ncccn4)C[C@@H]3C2)c1
Second: c1cnc(N2CCN(CCn3ccnc3-c3ccncc3)CC2)nc1
The INHIBITION of the first is lower: 28.5% for the first, 50.5% for the second.

First: CN(CCCc1cc(-c2ccc(F)cc2)n(C)n1)CC(N)=O
Second: Cn1nc(C(=O)NCc2ccc(F)cc2)c2c1CCS(=O)(=O)C2
The INHIBITION of the first is lower: -65.6% for the first, 21.7% for the second.

Compared with `CN1CC[C@H](N(Cc2ccccc2)Cc2ccccc2)C[C@H](O)C1`, `CN1CCC(N(CCc2ccccc2)C(=O)c2ccc(CO)cc2)CC1` is lower in INHIBITION: 32.1% for the first, 25.2% for the second.

First: Cc1ccc(CN2CCO[C@@H]3C[C@@H](C(=O)NC(C)C)C[C@H]32)o1
Second: O=C([C@H]1CC[C@@H]2[C@@H](CCN2Cc2ccc(F)cc2)O1)N1CCCO1
The INHIBITION of the first is lower: -26.5% for the first, -11.6% for the second.

Going from `CC(C)(Cn1cnc(-c2ccccc2)c1-c1ccco1)N1CCOCC1` to `CSCCc1c(-c2ccccc2)ncn1CC(C)(C)N1CCOCC1`, the INHIBITION rises from 51.7% to 69.3%.

Going from `CN(C)CC(C)(C)Cn1cnc(-c2ccccc2)c1-c1ccncc1` to `CN(C)CC(C)(C)Cn1cnc(-c2ccccc2)c1-c1cccc(O)c1`, the INHIBITION falls from -18.1% to -39.3%.

Compared with `CSCCc1c(-c2ccccc2)ncn1CC(C)(C)N1CCCC1`, `c1ccc(-c2cnc(CN3CCCC3Cn3cccn3)o2)cc1` (centres undefined) is higher in INHIBITION: 26.7% for the first, 40.9% for the second.

First: CCc1cc(CN(C)C(=O)c2cc(=O)[nH]c(=O)[nH]2)on1
Second: CCc1nc(CN(C)C(=O)CSC)no1
The INHIBITION of the first is lower: -34.8% for the first, -4.96% for the second.

Going from `CCn1nc(C)c2ncnc(N3CCCC(C)C3)c21` (centres undefined) to `Cc1ccc(N2CCCC(N(C)c3nn4cc(C)nc4s3)C2)nn1` (centres undefined), the INHIBITION falls from 26.9% to -21.9%.

Going from `CCN(CC1CCOC1)C(=O)c1ccc(N(C)C)cc1F` (centres undefined) to `CCCC1(NC(=O)C(c2ccc(F)cc2)N(C)C)CC1` (centres undefined), the INHIBITION rises from 13.8% to 53.6%.

Compared with `COc1ccc(C(NCc2cccc(O)c2)C2CC2)cc1` (centres undefined), `CC(Cn1cccn1)NCc1csc(COc2ccc(F)cc2)n1` (centres undefined) is higher in INHIBITION: 3.84% for the first, 33.7% for the second.

Going from `CC(C)COCC1CN(Cc2ccoc2)Cc2ncn(C)c21` (centres undefined) to `CC(C)COCC1CN(Cc2cnn(C)c2)Cc2ncn(C)c21` (centres undefined), the INHIBITION rises from 9.51% to 28.3%.

First: Cn1cnc2c1C(COCC1CC1)CN(Cc1ccc3c(c1)OCO3)C2 (centres undefined)
Second: CCOCC1CN(Cc2ccc3c(c2)OCO3)Cc2ncn(C)c21 (centres undefined)
The INHIBITION of the first is higher: 63.5% for the first, 23.3% for the second.

First: CC(C)COCC1CN(Cc2ccc3c(c2)OCO3)Cc2ncn(C)c21 (centres undefined)
Second: COCC1CN(Cc2ccc3c(c2)OCO3)Cc2ncn(C)c21 (centres undefined)
The INHIBITION of the first is higher: 55.1% for the first, 38.2% for the second.

Going from `CC(C)Cn1c(=O)[nH]c2cn(-c3ccc(F)cc3)c(=O)n21` to `CN(C)C(C(=O)NC1(CO)CCCC1)c1ccc(F)cc1` (centres undefined), the INHIBITION rises from 11.4% to 31.3%.

Going from `Cc1cc(CN2CCC3(CC2)CC(Nc2ncccn2)CO3)nn1C` (centres undefined) to `O=C1CC2(CCCC2)CC(=O)N1Cc1ncccn1`, the INHIBITION rises from -0.813% to 29.4%.

Going from `COCC1(NC(=O)C(c2ccc(F)cc2)N(C)C)CCCC1` (centres undefined) to `O=C1NCCCCC1NCc1csc(-c2ccc(F)cc2)n1` (centres undefined), the INHIBITION falls from 21.1% to -7.17%.

Compared with `CCOc1ccc(CCCC(=O)N2CCC(c3nnn[nH]3)CC2)cc1C`, `Cc1cc(C)n(C2CCCN(C(=O)CCOc3cccc(F)c3)C2)n1` (centres undefined) is lower in INHIBITION: 17.7% for the first, -25.9% for the second.

Compared with `CC(C)CC(=O)N1CCCCC(NC(=O)CCc2cccnc2)C1` (centres undefined), `COCC(=O)N1CCC2(CC1)CC(CC(=O)NC1CC1)c1ccccc12` (centres undefined) is lower in INHIBITION: 34.4% for the first, 25.6% for the second.

Compared with `CCO[C@H]1CCN(S(=O)(=O)c2cn(C)cn2)[C@H]1Cc1ccccc1`, `CN1CCC(N(CCc2ccccc2)C(=O)c2ccc(C#N)nc2)CC1` is higher in INHIBITION: -55.5% for the first, 12.5% for the second.

Going from `C1CC(c2noc(C3CC3)n2)CN(Cc2noc(C3CC3)n2)C1` (centres undefined) to `c1cc(CN2CCCC(c3noc(C4CC4)n3)C2)no1` (centres undefined), the INHIBITION rises from 17.8% to 51.6%.

First: Cc1cccn2cc(CN3CCCC(c4noc(C5CC5)n4)C3)nc12 (centres undefined)
Second: Cc1ccc2nc(C3CCCN(Cc4ccccc4)C3)nc(O)c2c1 (centres undefined)
The INHIBITION of the first is lower: -48.6% for the first, 30.8% for the second.

First: CCN(Cc1cnn(C)c1)C[C@H]1CC[C@@H](Cc2ccc(CO)cc2)O1
Second: CN1CCC(N(CCc2ccccc2)C(=O)c2ccc(C#N)cc2)CC1
The INHIBITION of the first is lower: -5.78% for the first, 53.1% for the second.

First: O=C(NCc1ccco1)[C@H]1C[C@@H]2CCN(c3nncs3)C[C@H]2O1
Second: Cc1ccc(CN2CCC(n3cc(C(O)c4ccccc4)nn3)CC2)o1 (centres undefined)
The INHIBITION of the first is lower: 13.5% for the first, 48.5% for the second.

Going from `CN(Cc1noc(-c2ccccc2)n1)C(=O)CSc1nnc(N)s1` to `Cc1nc(N)sc1C(=O)N1Cc2ccccc2OC2(CCOCC2)C1`, the INHIBITION rises from 18.9% to 61.7%.

Compared with `Cn1nc(C(=O)NCc2cccnc2)c2c1CCS(=O)(=O)C2`, `Cn1nc(C(=O)NCc2ccccn2)c2c1CCS(=O)(=O)C2` is lower in INHIBITION: 73.9% for the first, -45% for the second.

Compared with `Cn1nc(C(=O)NCc2ccc(Cl)cc2)c2c1CCS(=O)(=O)C2`, `COc1ccc(CNC(=O)c2nn(C)c3c2CS(=O)(=O)CC3)cc1` is lower in INHIBITION: 53.2% for the first, 40% for the second.

Going from `Cn1nc(C(=O)NCc2cccs2)c2c1CCS(=O)(=O)C2` to `Cn1ccc(C(=O)NCc2ccc(N3CCCCCC3)nc2)cc1=O`, the INHIBITION falls from 23.4% to 17.4%.

Going from `Cc1cnnn1Cc1nnn2c1CN(Cc1ccccn1)CCC2` to `OC(c1ccccc1)c1cn(C2CCN(Cc3nccs3)CC2)nn1` (centres undefined), the INHIBITION falls from 42.6% to 18.5%.

Going from `O=C(O)CSc1nc(-c2ccc3c(c2)CCC3)n[nH]1` to `CCc1cc(=O)n(CC(=O)N2CCCCC2)c(-c2cccc(F)c2)n1`, the INHIBITION rises from 11.4% to 44.1%.

First: c1cnc(N2CCN(CCn3ccnc3-c3c[nH]cn3)CC2)nc1
Second: Cc1ccsc1CN1CCC(n2cc(C(O)c3ccccc3)nn2)CC1 (centres undefined)
The INHIBITION of the first is lower: 14.5% for the first, 72.1% for the second.

Going from `Cc1cnc(C(=O)N2Cc3ccccc3OC3(CCOCC3)C2)cn1` to `Cc1ccc(C(=O)N2Cc3ccccc3OC3(CCOCC3)C2)cn1`, the INHIBITION rises from -6.92% to 52%.

Compared with `O=C(c1cncnc1)N1Cc2ccccc2OC2(CCOCC2)C1`, `O=C(c1ccncc1)N1Cc2ccccc2OC2(CCOCC2)C1` is higher in INHIBITION: -33.4% for the first, 20.5% for the second.

First: O=C(c1ccc(O)nc1)N1Cc2ccccc2OC2(CCOCC2)C1
Second: O=C(c1ccccn1)N1Cc2ccccc2OC2(CCOCC2)C1
The INHIBITION of the first is lower: 25.6% for the first, 48.4% for the second.

Compared with `Cc1cc(C(=O)N2Cc3ccccc3OC3(CCOCC3)C2)nc(N)n1`, `Nc1nonc1C(=O)N1Cc2ccccc2OC2(CCOCC2)C1` is lower in INHIBITION: 52.9% for the first, 8.72% for the second.

Going from `O[C@H]1CN(Cc2ccc3c(c2)OCCO3)CC[C@@]12CCCO2` to `O=C(CC1CCC2(CC1)CCN(Cc1ccncc1)CC2)N1CCCC1`, the INHIBITION falls from 19.6% to -15.2%.

Compared with `Cc1cnc(-c2nc(O)c3c(n2)CN(C(=O)C2CCCO2)CC3)cn1` (centres undefined), `Cc1cc(C)nc(NC2CCC(=O)N(C)C2)n1` (centres undefined) is higher in INHIBITION: 9.05% for the first, 11.5% for the second.

Compared with `CCN(Cc1ccoc1)C(=O)C1CCN(C(=O)OC(C)(C)C)C1` (centres undefined), `CC(C)CC(O)C1CCN(C(=O)c2coc(CN3CCOCC3)c2)CC1` (centres undefined) is higher in INHIBITION: -12.4% for the first, 16.7% for the second.

Going from `Cc1cc(C(=O)NC2=NCCS2)c(C)n1-c1ccccn1` to `CN(C)C1CC2(CCN(C(=O)c3csnn3)CC2)c2ccccc21` (centres undefined), the INHIBITION falls from 42.1% to -22.1%.

First: CC(CO)CN(Cc1ccccc1)Cc1c[nH]cn1 (centres undefined)
Second: CN(C)C1CC2(CCN(C(=O)NC3CC3)CC2)c2ccccc21 (centres undefined)
The INHIBITION of the first is lower: 9.55% for the first, 61.1% for the second.

Going from `CN(C)C1CC2(CCN(C(=O)C3(C#N)CC3)CC2)c2ccccc21` (centres undefined) to `Cc1ccc2c(c1)C(N(C)C)CC21CCN(CCO)CC1` (centres undefined), the INHIBITION falls from 57.5% to -57.1%.

Going from `O=C(NC1CC1)N1CCC2(CC1)CC(N1CCOCC1)c1ccccc12` (centres undefined) to `CN1CCc2nc(C3CCCN(S(=O)(=O)N4CCCC4)C3)ncc2C1` (centres undefined), the INHIBITION falls from 43% to 23.325%.

Compared with `Cc1cc(C)nc(NC2CC(=O)N(C)C2)n1` (centres undefined), `Cc1cc(C)nc(NC2CC(=O)N(C(C)(C)C)C2)n1` (centres undefined) is lower in INHIBITION: 63.3% for the first, 31.2% for the second.
